High-throughput results from PubChem BioAssay.
An excerpt weighted towards active compounds, which were near 1.8% of everything screened.
GLP1R cytotox: cytotoxicity in counter-screen for GLP-1R inverse agonists; HEK293 cAMP-luciferase reporter cells, luminescence, 24 h; Potency, µM (top dose mostly 38.3 µM), for the others: top-dose activity change, negative = inhibition, hits mostly inhibitors; 410,000 tested, 0.13% active;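 also: loss of luciferase light is scored as toxicity; % is scaled to controls: 0 for no effect and ±100 for the full control effect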
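MLSMR compounds, 24 hr on cells at 37 deg C/5% CO2; luminescence after luciferase reagent (12 min RT). Inhibition counted as the undesired cytotoxic outcome.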
GLP1R ag: GLP-1 receptor (human) agonism. HEK293 GLP-1R CRE-luciferase, luminescence, 4-6 h; cells express a hypersensitive GLP-1R form. AID 624172. 380,000 tested, 0.007% active. Potency, µM (titrated, usually from 45.6 µM), for the others: at the highest dose activation, hits mostly activators; also: % of control where 0% means no effect
GLP1R inv ag: acts as inverse agonist at human GLP-1 receptor; P43220; HEK293 GLP-1R CRE-luciferase, luminescence, 24 h; GLP-1R form is constitutively active; Potency, µM (doses to about 38.3 µM), without a hit: at the top dose activity change, negative = inhibition, hits mostly inhibitors; 410,000 tested, 1.6% active; AID 624417; also: % is scaled to controls: 0 for no effect and ±100 for the full control effect; nearly all actives have a fitted effect of over 55% in size
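Assay principle: reduced luminescence from a cAMP-responsive reporter in HEK293 cells co-expressing a constitutively active GLP-1R. Conditions: 24 hr compound incubation, 37 deg C, 5% CO2.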
Tb PGK inh: inhibitors of T. brucei phosphoglycerate kinase. PGK/GAPDH coupled, Kinase-Glo luminescence, 60 min. AID 602233. 380,000 tested, 0.043% active. Potency, µM (top dose mostly 57.5 µM), inactives show at the highest dose activity change, negative = inhibition, usual class: inhibitors; also: % is scaled to controls: 0 for no effect and ±100 for the full control effect; nearly all actives have a fitted effect of over 60% in size
Target sequence (P07378 whole entry, looked up): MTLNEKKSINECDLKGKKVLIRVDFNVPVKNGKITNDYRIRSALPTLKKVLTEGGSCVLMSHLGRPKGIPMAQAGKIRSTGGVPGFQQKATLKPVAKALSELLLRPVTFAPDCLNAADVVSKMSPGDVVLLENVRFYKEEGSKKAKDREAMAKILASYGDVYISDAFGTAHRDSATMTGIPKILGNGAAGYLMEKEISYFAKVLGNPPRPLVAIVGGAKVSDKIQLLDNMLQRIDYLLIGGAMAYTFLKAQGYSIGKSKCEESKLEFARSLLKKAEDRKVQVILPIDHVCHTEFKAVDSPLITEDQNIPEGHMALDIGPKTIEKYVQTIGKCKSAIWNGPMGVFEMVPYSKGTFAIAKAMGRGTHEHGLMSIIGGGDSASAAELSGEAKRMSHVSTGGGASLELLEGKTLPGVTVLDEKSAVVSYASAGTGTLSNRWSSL
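Recombinant glycosomal PGK reaction used 1,3-bisphosphoglycerate generated in-well by GAPDH (100nM final) in 100mM TEA pH 7.6, 5mM MgCl2, 0.01% Tween-20. After 60 minutes at room temperature, ATP was read by Kinase-Glo Plus luminescence end-point.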
Tb PFK block: inhibitors of T. brucei phosphofructokinase | Potency, µM (titrated, usually from 57.5 µM), inactives show at the top dose activity, negative = inhibition, hits mostly inhibitors | T. brucei PFK, ADP-Glo luminescence | 330,000 tested, 0.17% active | O15648;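 also: 0% = uninhibited 1x PFK enzyme wells and -100% = no-enzyme wells; nearly all actives have a fitted effect of over 60% in size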
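1.25 nM PFK with 0.5 mM F6P and 0.1 mM ATP in 0.1 M TEA pH 8.0, 5 mM MgCl2, incubated 45 min at room temperature; ADP measured by ADP-Glo luminescence; compounds titrated up to 57 uM.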
Pin1 inhibitor: inhibitors of human Pin1 | Potency, µM (highest dose often 115 µM), inactives show at the top dose activity, negative = inhibition, actives largely listed as inhibitors | 390,000 tested, 0.009% active | Q13526 | Pin1 FP peptide displacement, HiFluor488, 10 min; active = well fitted inhibition curve with a large enough effect in the polarisation, with a control signal flat, not every such curve was filed as active; inconclusive = small, poorly fitted or top-dose-only effect, or effect the other way, or a change in a side signal; inactive = no such curve, though single readings can be large or run the other way; the % refers to the polarisation; also: % is scaled to controls: 0 for no effect and ±100 for the full control effect
Target sequence (Q13526 whole entry, looked up): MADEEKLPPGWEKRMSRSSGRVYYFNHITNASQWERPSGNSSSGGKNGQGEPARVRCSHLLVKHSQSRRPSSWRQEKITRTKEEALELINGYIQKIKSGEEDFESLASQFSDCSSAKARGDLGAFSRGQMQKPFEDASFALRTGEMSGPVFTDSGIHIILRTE
Numbers without * were called inactive; i = inactive; ? = inconclusive; . = no result given; [ ] = dose if it differs, or a comment. Unless noted, calls follow the shape of the dose curve; as a rule, active = well fitted curve in the direction sought with a large enough effect; inconclusive = small, poorly fitted or top-dose-only effect, or another doubt; inactive = no such curve, though single readings can be large; an effect the other way counts as inactive or inconclusive. Potency is read from the fitted curve at half-maximal effect.

SMILES	GLP1R cytotox	GLP1R ag	GLP1R inv ag	Tb PGK inh	Tb PFK block	Pin1 inhibitor
CCc1ccc(-c2csc(NC(=O)C3CCCO3)c2C(=O)OC(C)C)cc1 (stereo not given)	21%	-2%	1.3µM*	-9%	-5%[0.46 µM]	?
O=[S+]([O-])(/C=C/c1nc(Nc2cc(F)cc(F)c2)c2ncn(CC(F)F)c2n1)c1ccccc1	.	.	.	.	.	0%
COc1ccc(N2C(=O)CS(=O)(=O)C23C(=O)N(Cc2ccc(F)cc2)c2ccc(C)cc23)cc1 (stereo not given)	1%	-4%	3%	0%	.	36%
CCc1cccc(C)c1NC(=O)C(CC)n1ncn2c(cc3cc(C)ccc32)c1=O (stereo not given)	4%	.	11%	-3%	.	4%
O=[N+]([O-])c1ccc(SNc2ccccc2)c([N+](=O)[O-])c1	?	1%	11µM*	-2%	.	-8%
COc1cc(/C=C/C(=O)O[C@H]2CC[C@]34C[C@]35CC[C@]3(C)[C@@H]([C@H](C)CCC=C(C)C)CC[C@@]3(C)C5CCC4C2(C)C)ccc1O (stereo not given in full)	.	-4%	.	.	.	.
COC(=O)c1scc(-c2ccc(C)cc2)c1S(=O)(=O)N1CCN(c2ccc(C)cc2C)CC1	3%	.	?	0%	.	0%
Cc1[nH]nc(-c2cccnc2)c1N=NN(C)C	10µM*	-17%	?	-7%	.	6%
Cc1cccc2sc(NC(=O)C3CSC4(C)CCC(=O)N34)nc12 (stereo not given)	-2%	1%	7.1µM*	1%	-4%	1%
CN(C)c1ccc(CNC(=O)c2cc3cc(S(=O)(=O)N4CCCCC4)ccc3n2C)cc1	-1%	.	7%	i	.	6%
CCCc1cc(C(=O)Nc2ccc(C(=O)c3ccc(F)cc3)cc2)n(C)n1	-4%	-3%	8.9µM*	-9%	4%	2%
N#CC(C#N)=c1ccc2c(c1)NC1(CCCCC1)N=2	10µM*	0%	164%	?	?	1%
c1ccc(CNCCCn2cnc3c(OCc4ccccc4)ncnc32)cc1	15%	13%	-20%	3%	.	5%
NNC(=O)c1cccc(COc2ccccc2Br)c1	2%	-9%	?	i	0%	6%
COc1ccc(OCCCCn2c(C3CC(=O)N(c4cccc(Cl)c4)C3)nc3ccccc32)cc1 (stereo not given)	1%	.	10µM*	-2%	.	3%
CC1CCC(NC(=O)c2ccc(CSc3nc4ccncc4n3Cc3ccc(F)cc3)cc2)CC1 (stereo not given)	-9%	.	?	-3%	.	20%
CN(Cc1ccc(C(F)(F)F)cc1)C(=O)c1ccc(Oc2ccccc2)cc1	4%	0%	10µM*	-7%	1%	-4%
CCOC(=O)c1ccc(NC(=S)N(CCCN2CCCCC2)Cc2ccco2)cc1	?	?	11µM*	-4%	0%	1%
COc1cccc(-n2c(SC)nnc2-c2c[nH]c3ccccc23)c1	2%	-5%	7%	i	2%	-4%
Cc1cc(NC(=O)CSc2cn(CCNC(=O)c3ccccc3)c3ccccc23)no1	-3%	-2%	-12%	7.1µM*	1%	?
CCOc1ccccc1NC(=O)NC1CC2CCCC(C1)N2Cc1nnnn1CCc1ccccc1 (stereo not given)	9%	-4%	10µM*	-1%	-17%	23%
O=C(Nc1ccc(/C=C/c2ccc(NC(=O)c3cc(S(=O)(=O)O)c4cccnc4c3O)cc2S(=O)(=O)O)c(S(=O)(=O)O)c1)c1cc(S(=O)(=O)O)c2cccnc2c1O	.	-1%	.	.	.	.
Cc1ccc(-c2onc(C)c2C)cc1S(=O)(=O)N1c2ccccc2CC1C (stereo not given)	12%	.	10µM*	-8%	.	7%
CC(NC(=O)c1ccc(F)cc1)c1ccc2c(c1)CCCC2 (stereo not given)	1%	1%	10µM*	-6%	-2%	0%
CCC(=O)N1CCc2cc(S(=O)(=O)NC(C(=O)NCc3ccc(OC)cc3)C(C)C)ccc21 (stereo not given)	14%	.	11%	i	.	0%
SMILES	GLP1R cytotox	GLP1R ag	GLP1R inv ag	Tb PGK inh	Tb PFK block	Pin1 inhibitor
OCC1(Cc2ccccc2)CCCN(Cc2cn[nH]c2-c2ccccc2)C1 (stereo not given)	0%	4%	?	-8%	-4%	0%
CCc1ccccc1NC(=O)CCn1nc(C)c2c(C)n(-c3ccccc3)nc2c1=O	3%	.	-7%	0%	.	-1%
Cc1cc2c(s1)c1cnn(Cc3c(F)ccc(F)c3Cl)c(=O)c1n2C	.	.	.	.	.	25%
COc1ccc(OC)c(CNC(=O)CCCc2cn(C)c3ccccc23)c1	3%	-3%	?	-5%	-2%	0%
CCN1C(=O)[C@H]2[C@@H](c3ccc(-c4ccc(F)cc4)cc3)N3CCCC[C@@]3(C(=O)OC)[C@H]2C1=O	8%	-6%	5.6µM*	-4%	-8%	40%
Cn1c(Sc2ccccc2Cl)c(C=O)c2ccccc21	-13%	10%	?	-7%	1%	6%
C=CCNC(=S)NNc1nc2c(c(=O)[nH]1)C1(CCCCC1)Cc1ccccc1-2	-17%	0%	10µM*	1%	0%	2%
CC1C/C(=C/c2cccn2C)C(=O)/C(=C/c2cccn2C)C1 (stereo not given)	93%	5%	13µM*	8%	-4%	?
Cc1ccc(C)c(CN2C(=O)c3ccccc3S(=O)(=O)c3ccc(C(=O)N4CCN(c5ccccc5F)CC4)cc32)c1	-4%	.	7%	.	.	24%
O=C(CN1CCCCC1)NC(=O)NC1CCCC1	10%	8%	39%	i	4%	-5%
Cc1ccc(Cn2c(C(=O)O)c(CNCc3cccs3)c3ccc(C)cc32)cc1	-14%	-4%	-7%	2%	.	1%
CCCOc1ccccc1NC(=O)c1c(-c2ccccc2)noc1C	-1%	14%	11µM*	-8%	-6%	-4%
ON=Cc1ccnc2ccccc12	2%	0%	-1%	8%	.	.
CC(C)Cc1cc(C(=O)Nc2ccc3c(c2)OCO3)no1	20%	-2%	4µM*	0%	-7%	-4%
CC(=O)C1=C(c2ccc(Cl)c(Cl)c2)N(C(C)=O)n2c(C)nnc2S1	-21%	.	11µM*	-14%	.	-5%
O=C(c1ccc2c(c1)OCCO2)N1CCN(c2nc(-c3cccs3)nc3ccccc23)CC1	.	.	.	.	.	6%
CCOc1ccc(C(=O)NCC(c2cccs2)S(=O)(=O)c2ccccc2)cc1 (stereo not given)	2%	.	?	-5%	.	-2%
CC(C)(C)Cc1c(-c2ccccc2)nc2ccc(Cl)cn12	?	-6%	13µM*	-7%	.	.
CN(Cc1cccc2ccccc12)C(=O)c1cc(COc2c(F)cccc2F)on1	-18%	10%	10µM*	10%	-8%	8%
CN(CC(=O)Nc1ccc(F)cc1)C(=O)c1cc2c(s1)CCCCC2	-16%	19%	10µM*	-4%	-1%	-4%
CC(C)OC(=O)Nc1ccc2nc(-c3cscn3)[nH]c2c1	.	-4%	.	.	.	.
